Inconclusive results are not listed. Calls of active or inactive are those of the source. Unless noted, calls follow the shape of the dose curve; as a rule, active = well fitted curve in the direction sought with a large enough effect; inconclusive = small, poorly fitted or top-dose-only effect, or another doubt; inactive = no such curve, though single readings can be large; an effect the other way counts as inactive or inconclusive.
How the values were obtained:
[1] = AP1 Signaling Pathway (AID 357; active = well fitted curve in either direction with a large enough effect, not every such curve was filed as active;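 also: ME-180 reporter cells stimulated with EGF at its EC50 level; % is scaled to controls: 0 for no effect and ±100 for the full control effect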); details: ME-180 AP-1-bla reporter, EGF-induced, beta-lactamase ratio, 5 h; at 38 µM (top of the series)
Method in brief: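 Read-out was the 460nm/530nm emission ratio (excitation 405nm) after CCF4 loading for 2.5 hours at room temperature. Cells carried an AP-1-driven beta-lactamase reporter, were stimulated with EC50 EGF plus compound for 5 hours, and AC50 values came from titrations.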

[2] = target: Cytochrome P450 1A2 (Homo sapiens) (UniProt P05177); assay: p450-cyp1a2 (AID 410; calls by dose curve;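 also: -100% = full effect of reference inhibitor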)
Sequence of Cytochrome P450 1A2 (Homo sapiens) (P05177 whole entry, looked up): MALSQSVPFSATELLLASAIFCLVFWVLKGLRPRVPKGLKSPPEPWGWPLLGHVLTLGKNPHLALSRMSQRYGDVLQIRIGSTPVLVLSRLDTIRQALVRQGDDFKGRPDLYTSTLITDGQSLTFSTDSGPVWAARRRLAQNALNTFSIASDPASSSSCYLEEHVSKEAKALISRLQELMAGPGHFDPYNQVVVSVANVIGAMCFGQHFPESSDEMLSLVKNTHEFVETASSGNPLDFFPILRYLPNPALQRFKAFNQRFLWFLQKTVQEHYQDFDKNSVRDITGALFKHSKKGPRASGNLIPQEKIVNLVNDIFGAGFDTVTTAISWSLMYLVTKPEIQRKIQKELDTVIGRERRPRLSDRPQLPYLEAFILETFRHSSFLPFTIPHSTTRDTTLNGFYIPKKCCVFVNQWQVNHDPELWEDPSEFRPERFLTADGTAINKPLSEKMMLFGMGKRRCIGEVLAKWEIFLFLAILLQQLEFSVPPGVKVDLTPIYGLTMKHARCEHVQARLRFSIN
Method in brief: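 Inhibition was calculated relative to 57 uM furafylline (full inhibition). The reaction used human CYP1A2 at 20nM with Luciferin-ME at its Km, 100uM, driven by an NADPH-regenerating system for 60 min at room temperature.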

[3] = NFAT Signaling Pathway (AID 444; active = well fitted curve in either direction with a large enough effect, not every such curve was filed as active;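 also: carbachol stimulus at about its EC50 of 1 µM final; % is scaled to controls: 0 for no effect and ±100 for the full control effect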); details: Jurkat NFAT-bla M1, carbachol, beta-lactamase ratio, 5 h; at 38 µM (top of the series)
Method in brief: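 Jurkat cells carrying an NFAT-driven β-lactamase reporter and co-transfected muscarinic M1 receptor were treated with compound plus carbachol (1 uM final, an EC50 level) for 5 h at 37 °C. CCF4 loading followed for 1 h at RT; 460/530 nm ratio gave %activity.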

[4] = Stat Signaling Pathway (AID 446; active = well fitted curve in either direction with a large enough effect, not every such curve was filed as active;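 also: ME-180 cervical cancer cells given 40 pM IL-6 alongside compound; SIE-controlled beta-lactamase reporter measured as 460/530 nm FRET emission ratio; % is scaled to controls: 0 for no effect and ±100 for the full control effect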); details: ME-180 SIE beta-lactamase reporter, IL-6 stimulated, 5 h; at 38 µM (top of the series)
Method in brief: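 ME-180 SIE-bla cells; overnight plating; cpd + IL-6 40 pM, 5 h, 37 C; LiveBLAzer 2.5 h RT; 460/530 nm emission ratio. Normalized to 300 pM IL-6 and 125 nM JAK inhibitor controls.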

[5] = target: Glucocorticoid receptor (Homo sapiens) (UniProt P04150); assay: GR-GFP Redistribution (AID 450;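 active = compounds whose dose series gives a full or clear partial fitted curve of increased nuclear translocation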; also: potency is read from the fitted curve at half-maximal effect); details: U2OS GR-GFP nuclear translocation, laser cytometry, 2 h
Sequence of Glucocorticoid receptor (Homo sapiens) (P04150 whole entry, looked up, the tested form may be a part): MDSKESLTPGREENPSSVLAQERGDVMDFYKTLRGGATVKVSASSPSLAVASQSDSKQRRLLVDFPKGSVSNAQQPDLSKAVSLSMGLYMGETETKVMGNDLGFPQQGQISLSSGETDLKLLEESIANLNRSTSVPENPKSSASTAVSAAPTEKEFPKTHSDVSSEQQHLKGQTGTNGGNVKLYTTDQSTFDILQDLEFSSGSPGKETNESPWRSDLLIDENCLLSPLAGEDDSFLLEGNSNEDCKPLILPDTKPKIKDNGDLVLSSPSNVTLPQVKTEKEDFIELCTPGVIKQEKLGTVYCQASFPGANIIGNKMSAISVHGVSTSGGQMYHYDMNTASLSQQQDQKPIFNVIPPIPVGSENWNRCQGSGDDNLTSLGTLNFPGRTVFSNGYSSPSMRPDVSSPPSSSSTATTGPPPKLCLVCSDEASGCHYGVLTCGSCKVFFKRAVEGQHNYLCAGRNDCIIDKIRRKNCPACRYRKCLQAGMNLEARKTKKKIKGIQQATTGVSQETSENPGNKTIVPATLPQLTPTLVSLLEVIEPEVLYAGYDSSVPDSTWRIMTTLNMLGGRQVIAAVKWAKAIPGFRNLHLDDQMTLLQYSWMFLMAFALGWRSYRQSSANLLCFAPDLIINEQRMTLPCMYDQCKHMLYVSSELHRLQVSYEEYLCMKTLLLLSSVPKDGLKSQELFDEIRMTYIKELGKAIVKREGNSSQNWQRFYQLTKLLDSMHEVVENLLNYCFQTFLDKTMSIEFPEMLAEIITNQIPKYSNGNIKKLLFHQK

[6] = target: Glucocorticoid receptor (Homo sapiens) (UniProt P04150); assay: GR-EFC Redistribution (AID 451; calls by dose curve; also: potency is read from the fitted curve at half-maximal effect); details: CHO-K1 GR-EFC translocation, beta-gal luminescence, 2 h
Method in brief: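 CHO-K1 cells stably expressing nuclear-localized β-gal enzyme acceptor and GR fused C-terminally to the enzyme donor fragment; ligand-driven nuclear translocation restores β-gal by complementation. Compounds titrated up to 46 uM final, 2 h at 37 °C; luminescence read.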

[7] = target: Mitogen-activated protein kinase 10 (Mus musculus) (UniProt Q61831); assay: JNK3 AlphaScreen Assay (AID 530; active = well fitted curve in either direction with a large enough effect, not every such curve was filed as active;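 also: kinase came from lysate of stimulated human HepG2 cells; signal reports phosphorylation of biotinylated GST-cJun 1-79 at Ser73 with 10 µM ATP; % is scaled to controls: 0 for no effect and ±100 for the full control effect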)
Method in brief: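 JNK3 came from HepG2 lysates pre-activated with IL-1beta and TNF-alpha and phosphorylated biotinylated GST-cJun (1-79) at 10 uM ATP, pH 7.6, room temperature. Compounds were titrated. AlphaScreen signal used anti-phospho-cJun (Ser73) antibody.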

[8] = target: 3',5'-cyclic-AMP phosphodiesterase 4B (Homo sapiens) (UniProt Q07343); assay: qHTS Assay for Inhibitors of PDE-IV (AID 607; active = well fitted activation curve with a large enough effect in the main read-out, with a control signal flat, not every such curve was filed as active; also: % of control where 0% means no effect)
Method in brief: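 ACTOne HEK293 cells carry a modified cAMP-gated CNG channel and express endogenous PDE4; plated 1000 cells/well, compounds up to 22.9 uM final. Membrane-potential dye fluorescence (ex 535/em 590) was read; parental cells received 10 uM forskolin + 100 uM RO 20-1724.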

[9] = target: Guanine nucleotide-binding protein G(i) subunit alpha-1 (Homo sapiens) (UniProt P63096); assay: qHTS Assay for Inhibitors of RGS12 GoLoco Motif Activity (Green Fluorophore) (AID 879);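 also: 0% = labeled peptide with Gαi1 and full inhibition = labeled peptide alone without protein; negative values mean loss of peptide binding seen as reduced polarization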
Sequence of Guanine nucleotide-binding protein G(i) subunit alpha-1 (Homo sapiens) (P63096 whole entry, looked up): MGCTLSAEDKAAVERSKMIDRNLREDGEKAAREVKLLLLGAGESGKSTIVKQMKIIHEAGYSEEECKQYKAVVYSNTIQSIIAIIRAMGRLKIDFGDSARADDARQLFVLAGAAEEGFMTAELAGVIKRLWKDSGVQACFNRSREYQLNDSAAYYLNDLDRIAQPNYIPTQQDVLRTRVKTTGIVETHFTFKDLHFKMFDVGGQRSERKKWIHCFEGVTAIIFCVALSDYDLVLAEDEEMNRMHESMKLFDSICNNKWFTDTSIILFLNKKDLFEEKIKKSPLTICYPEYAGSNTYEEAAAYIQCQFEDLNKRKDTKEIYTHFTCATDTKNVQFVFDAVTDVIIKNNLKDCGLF
Method in brief: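 Fluorescence polarization assay: 50 nM Gαi1 with 10 nM FITC-labeled RGS12 GoLoco peptide in 10 mM Tris pH 7.5, 150 mM NaCl, 0.1 mM GDP, 0.05% NP40, 10 min at room temperature with compound.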

[10] = target: Cytochrome P450 3A4 (Homo sapiens) (UniProt P08684); assay: qHTS Assay for Activators of Cytochrome P450 3A4 (AID 885); also: nearly all actives have a fitted effect of over 65% in size
Sequence of Cytochrome P450 3A4 (Homo sapiens) (P08684 whole entry, looked up): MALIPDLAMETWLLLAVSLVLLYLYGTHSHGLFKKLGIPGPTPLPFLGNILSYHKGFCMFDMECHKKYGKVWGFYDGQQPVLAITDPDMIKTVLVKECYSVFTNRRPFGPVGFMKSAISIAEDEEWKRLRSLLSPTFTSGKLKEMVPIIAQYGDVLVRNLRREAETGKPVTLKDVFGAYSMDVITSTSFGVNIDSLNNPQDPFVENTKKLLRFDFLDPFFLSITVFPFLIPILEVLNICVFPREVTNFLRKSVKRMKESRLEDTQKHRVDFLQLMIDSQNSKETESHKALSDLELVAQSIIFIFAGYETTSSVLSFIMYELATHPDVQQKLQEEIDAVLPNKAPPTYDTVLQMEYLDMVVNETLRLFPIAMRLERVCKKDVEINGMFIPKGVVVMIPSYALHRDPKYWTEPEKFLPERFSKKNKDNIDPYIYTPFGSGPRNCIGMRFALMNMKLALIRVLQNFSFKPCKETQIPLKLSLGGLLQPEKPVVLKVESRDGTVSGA
Method in brief: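 20nM CYP3A4 + 25uM Luciferin-PPXE (=KM), 200mM KPO4; cpd 10 min RT; NADPH regen, 60 min RT; stop w/ detection buffer, 20 min; luminescence. Normalized to 57 uM ketoconazole.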

[11] = qHTS Assay for Identification of Small Molecule Agonists for Thrombopoietin (TPO) Signaling Pathway (AID 917); also: % is scaled to controls: 0 for no effect and ±100 for the full control effect
Method in brief: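 Murine Ba/F3 cells stably expressing human TPO receptor and a Glycoprotein IIb promoter–luciferase reporter were IL-3-starved overnight, then treated with compounds plus TPO (26 pM final, its EC50) for 24 hrs at 37 C; luminescence was read.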

[12] = target: Muscarinic acetylcholine receptor M1 (Rattus norvegicus) (UniProt P08482); assay: qHTS Assay for Antagonists of Acetylcholine Muscarinic M1 Receptor: Measurement of IP-One Response (AID 944); also: nearly all actives have a fitted effect of over 75% in size
Sequence of Muscarinic acetylcholine receptor M1 (Rattus norvegicus) (P08482 whole entry, looked up): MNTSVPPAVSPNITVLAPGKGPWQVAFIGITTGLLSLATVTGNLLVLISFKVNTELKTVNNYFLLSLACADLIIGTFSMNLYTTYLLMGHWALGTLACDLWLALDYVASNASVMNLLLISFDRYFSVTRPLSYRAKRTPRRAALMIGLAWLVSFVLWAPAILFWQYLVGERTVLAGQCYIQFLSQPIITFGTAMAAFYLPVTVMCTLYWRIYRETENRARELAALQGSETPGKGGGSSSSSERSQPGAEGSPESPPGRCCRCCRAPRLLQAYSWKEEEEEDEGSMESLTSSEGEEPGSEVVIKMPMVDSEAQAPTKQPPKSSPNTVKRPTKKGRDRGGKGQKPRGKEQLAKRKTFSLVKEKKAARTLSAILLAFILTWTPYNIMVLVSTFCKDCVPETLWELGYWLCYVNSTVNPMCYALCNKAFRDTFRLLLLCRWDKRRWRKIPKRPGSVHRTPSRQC
Method in brief: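 Steps: plate transfected CHO-M1 cells overnight; add test compound, 10 min; add carbachol (200 nM, EC80) in stimulation buffer with LiCl; incubate 30 min; add labelled IP1 tracer and anti-IP1 antibody in lysis buffer; read HTRF after 10 min.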

[13] = target: Pyruvate kinase (Leishmania mexicana) (UniProt Q27686); assay: qHTS Validation Assay for Inhibitors of Leishmania Mexicana Pyruvate Kinase (AID 945);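 also: 0% = DMSO only neutral control wells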
Sequence of Pyruvate kinase (Leishmania mexicana) (Q27686 2-499 E452W): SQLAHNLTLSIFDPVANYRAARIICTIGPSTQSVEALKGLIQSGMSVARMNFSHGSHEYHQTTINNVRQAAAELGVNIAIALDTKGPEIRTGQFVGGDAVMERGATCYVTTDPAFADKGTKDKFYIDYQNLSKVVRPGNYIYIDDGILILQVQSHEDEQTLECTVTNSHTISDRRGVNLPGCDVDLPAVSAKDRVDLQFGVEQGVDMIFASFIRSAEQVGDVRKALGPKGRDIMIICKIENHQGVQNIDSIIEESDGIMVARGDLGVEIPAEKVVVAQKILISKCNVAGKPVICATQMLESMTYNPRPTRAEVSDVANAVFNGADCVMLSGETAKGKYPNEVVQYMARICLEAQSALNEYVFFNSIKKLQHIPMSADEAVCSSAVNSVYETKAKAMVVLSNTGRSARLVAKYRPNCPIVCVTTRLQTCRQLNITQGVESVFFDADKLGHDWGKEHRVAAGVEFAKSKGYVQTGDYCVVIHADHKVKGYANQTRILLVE
Method in brief: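 Pyruvate kinase activity of E451W LmPYK (0.2 nM) was followed as ATP output after 1 h at room temperature with 0.5 mM PEP and 0.1 mM ADP, detected by PKLight luminescence.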

[14] = target: Pyruvate kinase PKM (Homo sapiens) (UniProt P14618); assay: qHTS Assay for Activators of Human Muscle Pyruvate Kinase (AID 954; active = well fitted curve in the direction sought with a large enough effect, not every such curve was filed as active;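 also: 0% = uninhibited enzyme and -100% = no enzyme or full thiadiazolimine inhibition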)
Sequence of Pyruvate kinase PKM (Homo sapiens) (P14618 whole entry, looked up): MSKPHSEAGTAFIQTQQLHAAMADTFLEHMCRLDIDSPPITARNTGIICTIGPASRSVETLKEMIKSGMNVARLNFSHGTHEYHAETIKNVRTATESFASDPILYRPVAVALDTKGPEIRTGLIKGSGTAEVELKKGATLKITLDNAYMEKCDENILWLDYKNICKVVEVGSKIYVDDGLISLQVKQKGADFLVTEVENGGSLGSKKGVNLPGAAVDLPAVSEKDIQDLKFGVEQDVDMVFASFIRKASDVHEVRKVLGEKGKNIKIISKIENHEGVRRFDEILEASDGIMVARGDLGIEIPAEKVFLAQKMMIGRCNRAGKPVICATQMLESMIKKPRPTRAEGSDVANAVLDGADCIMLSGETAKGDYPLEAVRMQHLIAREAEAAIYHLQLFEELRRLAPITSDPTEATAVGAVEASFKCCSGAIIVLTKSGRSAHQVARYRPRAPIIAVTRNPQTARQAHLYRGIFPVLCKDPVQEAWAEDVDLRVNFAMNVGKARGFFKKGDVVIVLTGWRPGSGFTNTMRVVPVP
Method in brief: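 Luminescence from a luciferase ATP-detection/stop reagent reported PKM2 activity. Reactions contained 0.1 nM purified human enzyme, 0.5 mM PEP, 0.1 mM ADP and 7 mM MgCl2 at pH 7.2, run 1 h at RT.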

[15] = target: Alpha-galactosidase A (Homo sapiens) (UniProt P06280); assay: Counterscreen for Glucocerebrosidase Inhibitors: qHTS Assay for Human alpha-Galactosidase at pH 4.5 (AID 992); also: 0% is about no effect
Sequence of Alpha-galactosidase A (Homo sapiens) (P06280 whole entry, looked up): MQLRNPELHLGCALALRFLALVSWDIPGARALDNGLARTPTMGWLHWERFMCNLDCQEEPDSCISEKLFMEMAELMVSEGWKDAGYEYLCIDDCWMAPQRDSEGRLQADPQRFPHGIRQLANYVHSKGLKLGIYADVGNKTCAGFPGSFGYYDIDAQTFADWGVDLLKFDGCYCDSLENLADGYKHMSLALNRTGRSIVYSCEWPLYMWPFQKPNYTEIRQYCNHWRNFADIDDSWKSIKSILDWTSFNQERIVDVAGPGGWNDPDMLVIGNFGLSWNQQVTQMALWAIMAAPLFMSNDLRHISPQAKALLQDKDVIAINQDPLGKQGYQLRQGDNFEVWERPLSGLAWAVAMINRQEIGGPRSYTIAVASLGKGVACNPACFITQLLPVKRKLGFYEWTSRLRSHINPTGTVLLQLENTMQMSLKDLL
Method in brief: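 Enzyme at 2 nM final was combined with compound (0.7 nM to 77 uM) and 80 uM 4-methylumbelliferyl alpha-D-galactopyranoside in 50 mM citric acid, 0.005% Tween-20, pH 4.5. After 20 min at room temperature, fluorescence was read (Ex 365/Em 440 nm); AC50 came from Hill fits.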

[16] = target: alpha-glucosidase (Oryza sativa, rice) (UniProt Q653V4); assay: Counterscreen for Glucocerebrosidase Inhibitors: qHTS Assay for Rice alpha-Glucosidase at pH 5.0 (AID 997);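 also: 0% = full activity with enzyme and -100% = basal without enzyme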
Method in brief: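 Rice alpha-glucosidase (4 nM final) with 400 uM 4-methylumbelliferyl-alpha-D-glucopyranoside in citrate buffer pH 5.0, 20 min at room temperature, stopped at pH 10; fluorescence 365/440 nm, compounds 0.7 nM–77 uM, AC50 from Hill fits.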

[17] = Validation of Assay for Modulators of Lamin A Splicing (AID 1459; active = well fitted curve in the direction sought with a large enough effect in the signal ratio; the % refers to the signal ratio;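 also: cells exposed to compound for two days before reading; 0% is about no effect; ratio rise marks activators and ratio drop marks inhibitors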)
Method in brief: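 S3 HeLa cells stably expressing a lamin A-EGFP splicing minigene and DsRed2 were seeded at 600 cells/well in Opti-MEM with 2% FBS, pin-dosed, and incubated 48 hrs at 37 °C, 5% CO2. Laser-scanning cytometry (488 nm) gave GFP/RFP total intensity ratio.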

[18] = qHTS Assay for Lipid Storage Modulators (AID 1519; calls by dose curve); details: Drosophila S3 cells, BODIPY lipid droplet/cell ratio, laser cytometry, cells loaded with oleic acid
Method in brief: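 Cells seeded at 5,000 per well were treated with compounds over a concentration series and loaded with oleic acid (400 uM, as added). Lipid droplet fluorescence (488 nm excitation, 500-530 nm channel) was read by laser-scanning cytometry and normalized to 20 uM Triacsin C.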

[19] = target: DNA repair nuclease/redox regulator APEX1 (Homo sapiens) (UniProt P27695); assay: qHTS Validation Assay for Inhibitors of the Human Apurinic/apyrimidinic Endonuclease 1 (APE1) (AID 1705)
Sequence of DNA repair nuclease/redox regulator APEX1 (Homo sapiens) (P27695 whole entry, looked up): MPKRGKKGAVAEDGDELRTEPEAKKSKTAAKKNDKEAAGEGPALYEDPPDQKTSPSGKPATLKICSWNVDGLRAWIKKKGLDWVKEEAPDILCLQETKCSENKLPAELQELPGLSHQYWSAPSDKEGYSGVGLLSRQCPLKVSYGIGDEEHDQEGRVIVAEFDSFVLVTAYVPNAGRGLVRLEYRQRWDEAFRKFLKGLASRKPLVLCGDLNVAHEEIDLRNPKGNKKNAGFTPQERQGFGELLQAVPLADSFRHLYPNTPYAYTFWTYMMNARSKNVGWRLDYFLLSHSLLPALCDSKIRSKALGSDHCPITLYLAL
Method in brief: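 Human APE1 was preincubated with compound for 15 min at room temperature, then 50 nM (final) THF-abasic double-stranded DNA substrate bearing 5'-TAMRA and 3'-BHQ-2 was added. Incision-driven fluorescence rise (ex 525/em 598 nm) was read kinetically.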

CC(N)=NCc1cccc(CN)c1
-15%: max response ([18]; measured here: lipid channel max response)
-16.1%: max response ([18]; measured here: cell count channel max response)
inactive: activity change, negative = inhibition [1] -2.56% | Potency [2] | activity change, negative = inhibition [3] -2.12% | activity, negative = inhibition [4] 3.99% | Potency [5] > 46 µM | Potency [6] > 46 µM | Potency [7] | Potency [8] | outcome [9] | Potency [10] | Potency [11] | Potency [12] | Potency [13] | outcome [14] | outcome [15] | outcome [16] | outcome [17] | activity change, negative = inhibition ([18]; at 57.5 µM (top of the series)) 0.387% | Potency [19]

Source: PubChem BioAssay (NCATS)
